Several values for one entry are separate records, joined by “and”; a condition that tells them apart may be missing. Identical values can stand only once. Records with an inconclusive call do not appear. A structure can be active in one record and inactive in another. Activity calls are given as the source filed them. Unless noted, calls come from the whole dose curve; as a rule, active = well fitted curve in the direction sought with a large enough effect; inconclusive = small, poorly fitted or top-dose-only effect, or another doubt; inactive = no such curve, though single readings can be large; an effect the other way counts as inactive or inconclusive.
Tests used:
[1] = P-glycoprotein substrates identified in KB-3-1 adenocarcinoma cell line, qHTS therapeutic library screen (AID 1346986); note: nearly all actives have a fitted effect of over 60% in size;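 note: potency is the fitted concentration of half-maximal effect; potency is for cytotoxicity meaning loss of cell viability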
Procedure, shortened: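 Viability by CellTiter-Glo after 72 h compound exposure at 37 degree C, 5% CO2. Cytotoxic call: curve class -1.1 to -2.4, maximum response >50%, AC50 < 10 uM, compared across KB-3-1 and P-gp-overexpressing KB-8-5-11.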

[2] = P-glycoprotein substrates identified in KB-8-5-11 adenocarcinoma cell line, qHTS therapeutic library screen (AID 1346987); note: nearly all actives have a fitted effect of over 65% in size; note: potency is the fitted concentration of half-maximal effect
Procedure, shortened: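 Human cervical adenocarcinoma KB-8-5-11 cells, selected in colchicine to over-express P-gp and assayed without it, were exposed for 72 h to titrated compounds. An ATP-based luminescent viability signal gave AC50.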

[3] = NS1 protein of Zika virus - qHTS assay to identify small molecule inhibitors in human HEK 293 cells (AID 1347053); note: nearly all actives have a fitted effect of over 55% in size; note: potency is the fitted concentration of half-maximal effect
Procedure, shortened: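 Compound-treated (1 h pre-infection) HEK 293 cells infected with ZIKV MR766, MOI = 0.5; after 24 h at 37 C, NS1 read by TR-FRET; data normalized to uninfected and infected controls.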

[4] = qHTS of pediatric cancer cell lines to identify multiple opportunities for drug repurposing: Primary screen for TC32 cells (AID 1347089); note: nearly all actives have a fitted effect of over 60% in size; note: potency is the fitted concentration of half-maximal effect
Procedure, shortened: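 qHTS, TC32, 48 h drug treatment, CellTiter-Glo luminescence as a proxy for metabolically active cells; primary top concentration 46 µM (MIPE 11-pt, NPC 8-pt); confirmatory 11-pt.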

[5] = molecular target: Atrial natriuretic peptide receptor 1 (Homo sapiens) (UniProt P16066); test: Natriuretic polypeptide receptor (hNpr1) antagonism - Pilot screen (AID 1347049; calls by dose curve;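 note: agonist-evoked cGMP luminescence read 20 min after hNppA addition; series mostly up to about 58 µM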)
Procedure, shortened: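 cGMP-sensor HEK293/hNpr1 cells, 1500/well, plated overnight at 37C. 2% GloSensor reagent, 2 h RT. Compound (23 nL pin transfer) 30 min RT, baseline luminescence pre-read. 0.1 nM hNppA, 20 min RT, post-read.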

[6] = molecular target: Parathyroid hormone/parathyroid hormone-related peptide receptor (Homo sapiens) (UniProt Q03431); test: qHTS for PTHR1 Agonists: Optimization Screen against the NCGC LOPAC library (AID 1347079);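 note: GloSensor cAMP luminescence in HEK-293 GP2 cells expressing human PTHR1 with IBMX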
Procedure, shortened: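 Signal increase flags agonism. GP2 cells, derived from HEK-293, express human PTHR1 and a GloSensor cAMP construct.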

[7] = Natriuretic polypeptide receptor (hNpr1) antagonism - Pilot counterscreen GloSensor control cell line (AID 1347045; calls by dose curve; note: potency is the fitted concentration of half-maximal effect)
Procedure, shortened: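 The SNP-driven cGMP luminescence signal (50 uM, 20 min, room temperature) was measured in GloSensor HEK293 control cells. Compounds were tested as a LOPAC titration series and preincubated for 30-50 min.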

[8] = molecular target: T1, Tyrosine-protein phosphatase non-receptor type substrate 1 (Homo sapiens) + Leukocyte surface antigen CD47 (Homo sapiens) (UniProt P78324+Q08722); test: CD47-SIRPalpha protein protein interaction - LANCE assay qHTS validation (AID 1347057; active = well fitted curve in the direction sought with a large enough effect in the signal ratio, with a control signal flat, not every such curve was filed as active; the % refers to the signal ratio; note: series mostly up to about 38 µM)
Procedure, shortened: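 Inhibition of soluble CD47/SIRPalpha ectodomain association by titrated compounds, measured as 665/615 nm time-resolved FRET ratio after sequential 30 min room-temperature incubations.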

[9] = molecular target: T1, Tyrosine-protein phosphatase non-receptor type substrate 1 (Homo sapiens) + Leukocyte surface antigen CD47 (Homo sapiens); test: CD47-SIRPalpha protein protein interaction - HTRF assay qHTS validation (AID 1347058; active = well fitted curve in the direction sought with a large enough effect in the signal ratio, not every such curve was filed as active; the % refers to the signal ratio; note: series mostly up to about 38 µM)
Procedure, shortened: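 Soluble extracellular domains (6His-CD47, Avi-tag-biotinylated SIRPalpha) in PBS pH 7.4 with 0.05% IGEPAL CA-630. Compounds were preincubated 30 min at RT with CD47 and anti-His-Eu, then SIRPalpha and SAV-XL665 were added. TR-FRET 665/615 ratio.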

[10] = molecular target: T1, Tyrosine-protein phosphatase non-receptor type substrate 1 (Homo sapiens) + Leukocyte surface antigen CD47 (Homo sapiens); test: CD47-SIRPalpha protein protein interaction - Alpha assay qHTS validation (AID 1347059);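 note: bead proximity luminescence from CD47 binding SIRPalpha after compound preincubation with SIRPalpha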
Procedure, shortened: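 SIRPalpha-biotin 25 nM + cpd, 30 min RT, dark; add CD47-His 12.5 nM, 30 min; add Ni-NTA/SAV beads 10 ug/mL, 30 min; AlphaScreen. Buffer PBS pH 7.4 + 0.05% IGEPAL CA-630. Non-biotinylated SIRPalpha as control inhibitor.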

Measured: Potency

T1 sequence (P78324 whole entry, looked up, the tested form may be a part): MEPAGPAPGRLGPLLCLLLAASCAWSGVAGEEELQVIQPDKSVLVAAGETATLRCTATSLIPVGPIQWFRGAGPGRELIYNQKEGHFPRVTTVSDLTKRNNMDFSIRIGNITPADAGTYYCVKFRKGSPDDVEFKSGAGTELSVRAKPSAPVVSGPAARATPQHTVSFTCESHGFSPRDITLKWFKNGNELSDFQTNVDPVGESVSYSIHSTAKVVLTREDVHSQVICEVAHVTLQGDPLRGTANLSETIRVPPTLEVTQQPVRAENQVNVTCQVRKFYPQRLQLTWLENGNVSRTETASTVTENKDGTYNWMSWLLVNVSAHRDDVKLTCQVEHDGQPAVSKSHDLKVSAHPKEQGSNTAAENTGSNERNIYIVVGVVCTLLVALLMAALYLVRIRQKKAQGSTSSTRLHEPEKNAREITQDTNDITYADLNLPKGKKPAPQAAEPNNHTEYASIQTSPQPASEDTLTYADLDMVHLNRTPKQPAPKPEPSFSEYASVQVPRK
T1 sequence (Q08722 whole entry, looked up, the tested form may be a part): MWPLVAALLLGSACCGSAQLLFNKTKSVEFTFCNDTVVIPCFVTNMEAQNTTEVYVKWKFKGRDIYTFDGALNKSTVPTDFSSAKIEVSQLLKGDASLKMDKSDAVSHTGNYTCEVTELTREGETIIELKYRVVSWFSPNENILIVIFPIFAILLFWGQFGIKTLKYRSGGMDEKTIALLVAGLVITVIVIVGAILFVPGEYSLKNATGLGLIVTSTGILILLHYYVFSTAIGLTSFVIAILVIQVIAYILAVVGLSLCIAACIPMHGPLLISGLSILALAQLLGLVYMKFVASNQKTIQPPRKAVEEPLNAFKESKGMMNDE
Chain of Parathyroid hormone/parathyroid hormone-related peptide receptor (Homo sapiens) (Q03431 whole entry, looked up): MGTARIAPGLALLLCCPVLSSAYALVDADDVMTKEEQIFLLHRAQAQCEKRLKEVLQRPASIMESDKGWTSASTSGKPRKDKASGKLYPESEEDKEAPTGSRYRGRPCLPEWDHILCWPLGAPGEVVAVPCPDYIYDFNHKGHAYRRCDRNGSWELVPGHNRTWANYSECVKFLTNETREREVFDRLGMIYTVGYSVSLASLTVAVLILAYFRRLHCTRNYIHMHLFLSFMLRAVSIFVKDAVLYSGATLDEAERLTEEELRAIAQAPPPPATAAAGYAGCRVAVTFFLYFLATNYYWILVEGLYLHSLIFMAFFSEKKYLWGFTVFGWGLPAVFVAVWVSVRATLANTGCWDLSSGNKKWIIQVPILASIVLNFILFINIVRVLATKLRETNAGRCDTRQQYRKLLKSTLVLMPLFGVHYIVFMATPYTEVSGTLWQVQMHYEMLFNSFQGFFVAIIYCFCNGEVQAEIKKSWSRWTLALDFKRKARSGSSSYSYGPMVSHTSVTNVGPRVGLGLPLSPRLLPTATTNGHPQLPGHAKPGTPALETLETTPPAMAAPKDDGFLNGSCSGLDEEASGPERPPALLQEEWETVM
Chain of Atrial natriuretic peptide receptor 1 (Homo sapiens) (P16066 whole entry, looked up): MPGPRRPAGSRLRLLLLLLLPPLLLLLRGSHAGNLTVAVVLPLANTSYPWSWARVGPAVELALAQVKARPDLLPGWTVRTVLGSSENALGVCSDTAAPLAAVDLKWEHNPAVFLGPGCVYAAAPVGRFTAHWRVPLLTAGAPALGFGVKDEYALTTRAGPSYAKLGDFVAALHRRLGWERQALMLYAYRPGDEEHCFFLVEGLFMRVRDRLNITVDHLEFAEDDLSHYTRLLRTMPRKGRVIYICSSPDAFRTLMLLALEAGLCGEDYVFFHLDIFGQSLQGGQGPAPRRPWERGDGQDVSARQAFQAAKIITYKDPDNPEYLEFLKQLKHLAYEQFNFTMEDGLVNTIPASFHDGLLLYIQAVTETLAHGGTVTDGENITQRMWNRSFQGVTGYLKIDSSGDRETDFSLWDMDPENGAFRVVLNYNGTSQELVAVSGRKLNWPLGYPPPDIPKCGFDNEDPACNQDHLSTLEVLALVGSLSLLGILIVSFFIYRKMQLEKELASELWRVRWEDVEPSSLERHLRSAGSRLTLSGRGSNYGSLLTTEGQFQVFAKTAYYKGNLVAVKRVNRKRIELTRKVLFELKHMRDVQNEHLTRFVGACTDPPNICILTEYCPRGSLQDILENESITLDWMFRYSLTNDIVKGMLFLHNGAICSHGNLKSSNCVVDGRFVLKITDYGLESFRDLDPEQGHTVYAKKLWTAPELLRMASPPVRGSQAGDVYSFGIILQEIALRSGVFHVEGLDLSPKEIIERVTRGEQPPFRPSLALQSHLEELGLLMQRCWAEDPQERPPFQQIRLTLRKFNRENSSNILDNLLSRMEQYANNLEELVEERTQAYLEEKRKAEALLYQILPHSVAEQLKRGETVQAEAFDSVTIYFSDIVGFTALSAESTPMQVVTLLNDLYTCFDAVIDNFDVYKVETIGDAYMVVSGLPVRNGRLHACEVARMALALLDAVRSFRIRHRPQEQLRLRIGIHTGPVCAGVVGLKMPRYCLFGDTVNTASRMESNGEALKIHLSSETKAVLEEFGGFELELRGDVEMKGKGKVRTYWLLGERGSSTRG

O=C(O)c1ccccc1C(=O)Nc1ccc(-c2ccccc2)cc1
inactive: [1] | [2] | [3] | [4]

O=C(Nc1cc(Cl)cc2c1[nH]c1cnccc12)c1cccnc1
inactive: [1] | [2] | [3] | [4]

Nc1ncnc2ccccc12
inactive: [1] | [2] | [3] | [4]

COc1cc(N2CCC(N3CCN(C)CC3)CC2)ccc1Nc1ncnc(Nc2ccccc2S(=O)(=O)C(C)C)n1
active: [1] 10.3 µM | [2] 5.9 µM and 9.2 µM

CCOC(=O)O[C@]1(C(=O)OCCl)CC[C@@H]2[C@H]3CCC4=CC(=O)C=C[C@]4(C)[C@@H]3[C@@H](O)C[C@@]21C
inactive: [1] | [2] | [3] | [4]

OC[C@H]1O[C@@H](Oc2cc(O)cc(C=Cc3ccc(O)cc3)c2)[C@H](O)[C@@H](O)[C@H]1O
inactive: [1] | [2] | [3] | [4]

NC(=O)c1cnc(-c2ccc(C3(N)CCC3)cc2)c(-c2ccccc2)c1
inactive: [2] | [4]
active: [1] 16.4 µM

COc1ccc(-c2nc(N3CCOCC3)c3sc(CN(C)c4ncc(C(=O)NO)cn4)cc3n2)cn1
active: [1] 0.164 µM | [2] 20.9 nM and 231 nM | [4] 0.0415 µM

Cc1ccc([C@@H]2O[C@H](CO)[C@@H](O)[C@H](O)[C@@H]2O)cc1Cc1ccc(-c2ccc(F)cc2)s1
inactive: [1] | [2] | [4]

O=c1ccn([C@@H]2O[C@H](CO)[C@H](O)[C@H]2O)c(=O)[nH]1
inactive: [1] | [2] | [3] | [4]

COc1cc2ncnc(-n3nc(-c4ccccn4)nc3N)c2cc1OC
inactive and 10 µM (active): [2]
inactive: [1] | [3] | [4]

CC1(C)S[C@H]2[C@H](NC(=O)[C@@H](N)c3ccc(O)cc3)C(=O)N2[C@@H]1C(=O)O
inactive: [1] | [2] | [3]

Cc1cnc(C(=O)O)c[n+]1[O-]
inactive: [1] | [2] | [4]

CCN(CC)CCOc1ccc(C(=C(Cl)c2ccccc2)c2ccccc2)cc1
inactive: [1] | [2] | [3] | [4]

Nc1nc(F)nc2c1ncn2[C@@H]1O[C@H](COP(=O)(O)O)[C@@H](O)[C@H]1O
inactive: [1] | [2] | [3]

CCOC1OC(=O)C[C@H]1NC(=O)[C@@H]1CCCN1C(=O)[C@@H](NC(=O)c1ccc(N)c(Cl)c1)C(C)(C)C (stereo not given in full)
inactive: [1] | [2] | [3] | [4]

CCC(=O)NC[C@H](Cc1ccc(OCCc2nc(-c3ccccc3)oc2C)cc1)NC(C)=CC(=O)c1ccc(C(F)(F)F)cc1
active: [3] 16.6 µM
inactive: [1] | [2] | [4]

O=c1c(O)c(-c2ccc(O)cc2)oc2cc(O)cc(O)c12
inactive: [1] | [2] | [3] | [4]

CCCCCCCCCCCC1=C(O)C(=O)C=C(O)C1=O
inactive: [1] | [2] | [3] | [4]

CC(C)(C)c1cc(C(=O)O)c(NC(=O)Nc2ccc3[nH]ncc3c2)s1
inactive: [1] | [2] | [3] | [4]

CCOC(=O)C1=C(N)Oc2ccc(Br)cc2C1C(C#N)C(=O)OCC (stereo not given)
inactive: [1] | [2] | [3] | [4]

O=c1cc(N2CCOCC2)oc2c(-c3cccc4c3sc3ccccc34)cccc12
inactive: [1] | [2] | [4]
active: [3] 18.7 µM

Cc1nc(N)sc1-c1ccnc(Nc2ccc(N3CCOCC3)cc2)n1
active: [1] 1.46 µM | [2] 5.26 µM and 1.16 µM

O=c1cc(-c2cccc3c2Sc2ccccc2S3)oc(N2CCOCC2)c1
inactive: [1] | [2] | [4]

CC(=O)CCCCn1c(=O)c2c(ncn2C)n(C)c1=O
inactive: [1] | [2] | [5] | [3] | [6] | [4]

CC[C@H]1OC(=O)[C@H](C)[C@@H](O[C@H]2C[C@@](C)(OC)[C@@H](O)[C@H](C)O2)[C@H](C)[C@@H](O[C@@H]2O[C@H](C)C[C@H](N(C)C)[C@@H]2O)[C@](C)(O)C[C@@H](C)CN(C)[C@H](C)[C@@H](O)[C@]1(C)O
inactive: [1] | [2] | [3] | [4]

CC(=O)O[C@]1(C(C)=O)CC[C@@H]2[C@@H]3C[C@H](C)C4=CC(=O)CC[C@]4(C)[C@H]3CC[C@@]21C
inactive: [1] | [2] | [4]

CCN1CCC[C@H]1CNC(=O)c1cc(S(N)(=O)=O)ccc1OC
inactive: all assays above

CC1(C)Cc2c(sc(NC(=S)NC(=O)c3ccccc3)c2C(=O)O)CO1
inactive: [1] | [2] | [3] | [4]

O=c1c(-c2ccc(O)cc2)coc2cc(O[C@@H]3O[C@H](CO)[C@H](O)[C@H](O)[C@H]3O)ccc12
inactive: [1] | [2] | [3] | [4]

COc1cccc([C@@H](C)NCCCc2ccccc2Cl)c1
inactive: [1] | [2] | [3] | [4]

CN(C)CCC=C1c2ccccc2COc2ccc(CC(=O)O)cc21
inactive: [1] | [2] | [3] | [4]

CCN(CC)CCNC(=O)c1ccc(N)cc1
not listed: [3]
inactive: all other assays above

O=C(O)c1ccc(-c2c[nH]c3ncc(-c4ccccc4)cc23)cc1C1CCCC1
inactive and 3.66 µM (active): [2]
inactive: [1] | [3] | [4]

COc1cccc(-c2cc(=O)c3ccccc3o2)c1N
inactive: [1] | [2] | [5] | [8] | [10] | [6]

CC(C)(C(=O)NCC(F)(F)C(F)(F)F)C(=O)N[C@@H]1C(=O)Nc2ccccc2-c2ccccc21
inactive: [1] | [2] | [3] | [4]

COC(=O)[C@@H]1[C@H]2C[C@H]3c4[nH]c5ccccc5c4CCN3C[C@@H]2CC[C@@H]1O
inactive: [2] | [5] | [3] | [6] | [4]

O=C1NC(=O)C(c2ccccc2)(c2ccccc2)N1
not listed: [1]
inactive: all other assays above

CC[C@@H]1C=C(C)C[C@H](C)C[C@H](OC)[C@H]2O[C@@](O)(C(=O)C(=O)N3CCCC[C@@H]3C(=O)O[C@H](C(C)=C[C@@H]3CC[C@H](Cl)[C@H](OC)C3)[C@H](C)[C@@H](O)CC1=O)[C@H](C)C[C@H]2OC
active: [3] 23.5 µM
inactive: [1] | [4]

NC(N)=Nc1nc(CSCC/C(N)=N/S(N)(=O)=O)cs1
not listed: [1] | [7]
inactive: all other assays above

CC1=C(/C=C/C(C)=C/C=C/C(C)=C/C(=O)Nc2ccc(O)cc2)C(C)(C)CCC1
active: [2] 23.1 µM
inactive: [7] | [5] | [8] | [9] | [6]

O=C1NCC2(CCN(CCc3ccccc3)CC2)O1
not listed: [1]
inactive: all other assays above

CC(=O)N[C@@H](CS)C(=O)O
not listed: [1]
inactive: all other assays above

COc1ccccc1N1CCN(CCCNc2cc(=O)n(C)c(=O)n2C)CC1
not listed: [1] | [3]
inactive: all other assays above

CC1(C)CCC2=C(O1)c1ccccc1C(=O)C2=O
active: [7] 14.7 µM
not listed: [1] | [9]
inactive: all other assays above

CN(C)CCC(c1ccccc1)c1ccccn1 (stereo not given)
not listed: [1]
inactive: all other assays above

O=C(O)CCc1nc(-c2ccccc2)c(-c2ccccc2)o1
not listed: [2]
inactive: all other assays above

Nc1ncnc2c1ncn2[C@@H]1O[C@H](CO)C[C@@H]1O
inactive: [1] | [3] | [4]

COc1ccc(-c2coc3cc(O)cc(O)c3c2=O)cc1
inactive: [1] | [4]

CCn1cc(C(=O)O)c(=O)c2ccc(C)nc21
not listed: [1]
inactive: all other assays above

CC(C)[C@H](CO)Nc1nc(Nc2ccc(C(=O)O)c(Cl)c2)c2ncn(C(C)C)c2n1
inactive: [1] | [3]

COCCOC(=O)C1=C(C)NC2=C(C(=O)CC(c3ccccc3OC)C2)C1c1cccc(O)c1 (stereo not given)
inactive: [2] | [3]

O=C(NCCN1CCOCC1)c1ccc(Cl)cc1
not listed: [1]
inactive: all other assays above

CO[C@@H](C(=O)N1Cc2[nH]nc(NC(=O)c3ccc(N4CCN(C)CC4)cc3)c2C1)c1ccccc1
active: [1] 1.3 µM
inactive: [3]

Cc1ccc(F)c(NC(=O)Nc2ccc(-c3cccc4[nH]nc(N)c34)cc2)c1
inactive: [3]
active: [2] 23.5 µM

CNC(=O)c1ccc2cc(C3(O)CCn4cncc43)ccc2c1 (stereo not given)
inactive: [1] | [3] | [4]

CCN(CC)C(=O)c1ccc(O)c(OC)c1
not listed: [1]
inactive: all other assays above

Nc1ncnc2c1ncn2[C@@H]1O[C@@H](CO)[C@H](O)[C@H]1O
inactive: [1] | [3] | [4]

O=C(O)CCC1CCC(c2cc(F)ccc2F)(S(=O)(=O)c2ccc(Cl)cc2)CC1 (stereo not given)
inactive: [1] | [2] | [4]

CNC(=O)c1ccccc1Sc1ccc2c(C=Cc3ccccn3)n[nH]c2c1
active: [2] 4.18 µM

— PubChem BioAssay (NCATS)
